Data on 38 compounds can be found in PubChem BioAssay AID504727 (Broad Institute, 2011).

Calls of active or inactive are those of the source.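 How the source made its calls: active means fitted half-maximal concentration AC50 at or below ten times the highest valid tested dose, with signal falling as DNA is displaced (actives reach about 34 µM in these data); inconclusive means flat fit at moderate signal loss, or poor fit quality; inactive means the rest, including signal rising instead of falling.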

Broadly, the AC50 is the concentration giving half of the maximal activity seen.

The assay is described as follows: acridine orange-DNA binding displacement – biochemical, fluorescence polarization, cherry-picked samples, set 2, artefact control for KSHV LANA DNA-binding inhibitor project, dose response (AID 504727). As to conditions: series mostly up to 35 µM. Background: In fluorescence polarisation assays a small probe gives low polarisation when free and higher when bound to something large.
As to `COc1ccc(OC)c(-c2c3cc(O)c(=O)cc-3oc3cc(O)c(O)cc23)c1`, the AC50 is 1.62 µM (active). For `O=C(O)c1cccc(NC2=Nc3cccc4cccc2c34)c1`, the AC50 entry is “inactive”. The result for `Cn1c(Cl)c(C(=O)Nc2ccc(Cl)cc2)c2ccccc21` reads “inactive”; that for `CC(C(=O)Nc1ccccc1)N1C(=O)c2ccccc2C1=O` (stereo not drawn), “inactive”; that for `CCOc1ccc(Nc2ccc(N)c(S(=O)(=O)O)c2)cc1`, “inactive”. Regarding `CCCc1cc(=O)oc2cc(C)cc(OCC(=O)O)c12`, the AC50 entry was “inactive”.

On to `COc1ccc(C(C)=O)cc1CN(C)C`, for which the AC50 entry is “inactive”. Take `NS(=O)(=O)c1cc(C(=O)NC2CCSc3ccccc32)ccc1Cl` (stereo not drawn): the AC50 entry is “inactive”.

`Cc1ccc(-c2nnn(CC(=O)NC3CCN(Cc4ccccc4)CC3)n2)cc1`: the AC50 entry is “inactive”. The result for `O=c1c2cc(O)c(O)cc2oc2cc(O)c(C3OC(CO)C(O)C(O)C3O)c(O)c12` (stereo not drawn) reads “inactive”.

In the case of `COc1cccc(NC(=S)N2CCN(C(c3ccccc3)c3ccccc3)CC2)c1`, the AC50 result was “inactive”. The result for `CCOC(=O)c1c(C)n(C)c2ccc(OCCN(C)C)cc12` reads “inactive”. Then `CCOc1ccc(/C=C2\CCCc3c2nc2ccccc2c3C(=O)O)cc1OC`, with 1.73 µM (active); and `COC(=O)\C(C(C)=O)=C(/C=C/C=C/C=C/N(C)C)N(C)C`, with “inactive”. The result for `CN1CCN(C(=S)c2ccc(N(C)C)cc2)CC1` reads “inactive”.

For `Cc1c(N)cc(S(=O)(=O)O)cc1NC(=O)c1cccc([N+](=O)[O-])c1`, the AC50 entry was “inactive”. Consider `COc1ccc(N(CC(=O)NCc2ccc3c(c2)OCO3)C(=O)c2csnn2)cc1`, for which the AC50 result is “inactive”. The result for `COc1ccc(/C=N/NC(=O)c2ccc3nc[nH]c3c2)c(OC)c1` reads “inactive”; that for `O=C(CN1CCN(C(=O)CNC(=O)c2ccc3c(c2)OCO3)CC1)Nc1ccc(F)cc1`, “inactive”; that for `Cc1n[nH]c(C)c1N1C(=O)c2cccc3c(N4CCCCCC4)ccc(c23)C1=O`, 33.6 µM (active). Then `COc1cccc2c1C(=O)c1c(O)c3c(c(O)c1C2=O)C[C@](O)(C(C)=O)C[C@H]3O[C@@H]1C[C@@H](N)[C@@H](O)[C@@H](C)O1`, with 2.98 µM (active); and `N#CCCN(CCC#N)C(=O)C1c2ccccc2Oc2ccccc21`, with “inactive”; and `NNC(=O)C1C(O)CCC2CN3CCc4c([nH]c5ccccc45)C3CC21` (stereo not drawn), with “inactive”. Then `Cc1cc(NC(=O)CCC(=O)N(CCC(C)C)C(C(=O)NC2CCCC2)c2cccnc2)no1` (stereo not drawn), with “inactive”; and `Cc1c(NC(=O)CCC2CCCCC2)cc(C(=O)N2CCOCC2)cc1[N+](=O)[O-]`, with “inactive”; and `COc1cccc(NC(=O)N(CCN(C)C)C(C)c2cccnc2)c1` (stereo not drawn), with “inactive”. As for `CC(=O)N/C(=N\OCc1ccc(Br)cc1)c1nonc1NC(C)=O`, the AC50 entry was “inactive”. As to `Nc1c(/C=C2/C=CC(=O)C(O)=C2)c(=O)nc2sc(CC(=O)N3CCCCC3)nn12`, the AC50 entry is “inactive”.

As to `CC(C)c1ccc(NC(=O)Cn2c(=O)oc3cccnc32)cc1`, the AC50 result was “inactive”. Take `O=C(N/N=C/c1ccc(N2CCOCC2)cc1)c1ccccn1`: the AC50 result is “inactive”. The result for `CCNC(=O)COC(=O)c1cccc(Br)c1` reads “inactive”. For the compound `CCN(CC)S(=O)(=O)N1CCN(S(=O)(=O)N2CCOCC2)CC1`, the AC50 entry was “inactive”.

In the case of `Nc1ccc(-c2c3ccc(=O)cc-3oc3cc(O)ccc23)cc1C(=O)O`, the AC50 was 1.07 µM (active).

Turning to `Oc1ccc2ccc3cccc[n+]3c2c1`, the AC50 was 1.42 µM (active). The result for `CCCCCn1nc(-c2ccccc2)c2nc3ccccc3nc21` reads > 35 µM (inactive). For the compound `C=CCNC(=S)N1CCN(S(=O)(=O)c2ccc(C)cc2)CC1`, the AC50 result is “inactive”.

As for `CCOC(=O)C1C2C=CC3(CN(c4cccc(Cl)c4)C(=O)C13)O2` (stereo not drawn), the AC50 entry was “inactive”. For `O=C1/C(=C/C=C/c2ccco2)SC(=S)N1NS(=O)(=O)c1ccccc1`, the AC50 entry was “inactive”.
